Most compounds without a hit are left out; they make up all but 10% or so of the library.
PNC assembly inh – perinucleolar compartment assembly inhibition; PC3M PTB-GFP, PNC prevalence imaging, 16 h; active compounds read low; activity change (PNC), negative = inhibition, % at 10 µM; actives 3.1% (n = 140,000);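 active means readout at or below -70, meaning at least 70% loss of cells showing the perinucleolar compartment, a nuclear body marking cancer cells; inconclusive means readout between -30 and a set limit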
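Compounds are pinned in duplicate onto adhered PC3M cells stably expressing GFP-tagged PTB and incubated 16 h at 37 C. Cells are then fixed, nuclei stained with Hoechst, and PNC-positive cells counted.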
Lamin A splicing – changes lamin A minigene splicing in HeLa cells. HeLa LMNA splicing GFP/RFP minigene ratio, 48 h. Potency, µM (highest dose often 46.1 µM), usual class: inhibitors. actives 0.01% (n = 200,000); active means well fitted inhibition curve with a large enough effect in the signal ratio, with a control signal flat, not every such curve was filed as active; inconclusive means small, poorly fitted or top-dose-only effect, or effect the other way, or a change in a side signal; the % refers to the signal ratio
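Read-out is the ratio of GFP to DsRed2 object intensity, acquired by 488 nm laser-scanning cytometry on HeLa lamin A-EGFP minigene reporter cells. Compound incubation 48 hrs at 37 °C in Opti-MEM with 2% FBS; DMSO 0.5% final.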
HPGD block – inhibitors of human 15-hydroxyprostaglandin dehydrogenase (HPGD); purified HPGD, NADH fluorescence kinetic, PGE2 substrate; AID 894; actives 4.3% (n = 150,000); P15428; Potency, µM, most hits filed as inhibitors
Target sequence (P15428 whole entry, looked up): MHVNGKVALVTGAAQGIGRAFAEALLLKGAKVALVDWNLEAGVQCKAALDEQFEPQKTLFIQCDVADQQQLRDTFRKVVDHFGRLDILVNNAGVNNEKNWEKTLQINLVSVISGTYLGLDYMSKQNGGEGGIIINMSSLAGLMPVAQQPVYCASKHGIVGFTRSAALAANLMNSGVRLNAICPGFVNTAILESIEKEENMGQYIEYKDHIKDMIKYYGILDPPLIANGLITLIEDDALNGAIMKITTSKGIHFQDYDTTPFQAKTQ
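NADH formation kinetics: reaction with 30 uM PGE2 and 1 mM NAD+ (final), 20 nM enzyme, Tris-HCl pH 8 with Tween 20, after 15 min compound preincubation at room temperature. Fluorescence change, last versus first of five reads.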
ALOX12 inhib – 12-hLO (ALOX12) enzyme inhibition. actives 0.12% (n = 150,000). Potency, µM (top dose mostly 57.1 µM), most hits filed as inhibitors. purified 12-hLO, xylenol orange hydroperoxide absorbance. AID 1452. P18054; active means well fitted inhibition curve with a large enough effect; inconclusive means small, poorly fitted or top-dose-only effect; further: nearly all actives have a fitted effect of over 55% in size
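Xylenol orange chromogenic assay: hydroperoxide from 12hLO oxidises Fe(II), giving red-shifted Fe(III)-XO absorbance. Conditions: 150 nM enzyme, 40 uM arachidonic acid, 25 mM Hepes pH 7.0, 0.01% Triton X-100, 30 min, room temperature.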
ALDH1A1 block – ALDH1A1 (human) enzyme inhibition; P00352; Purified ALDH1A1, NADH fluorescence, propionaldehyde substrate; actives 7.3% (n = 220,000); Potency, µM (doses to about 75.3 µM), actives largely listed as inhibitors
Numbers stand for hits; 0 = inactive; ? = inconclusive; - = no result given; [ ] = dose if it differs, or a comment. Unless noted, the call rests on the fitted dose curve; in most records, active means well fitted inhibition curve with a large enough effect (not every such curve was filed as active); inconclusive means small, poorly fitted or top-dose-only effect, or another doubt; inactive means no such curve, though single readings can be large or run the other way.

SMILES	PNC assembly inh	Lamin A splicing	HPGD block	ALOX12 inhib	ALDH1A1 block
OCC1(Cc2ccccc2)CCN(Cc2ccc(-c3ccco3)cc2)CC1	-	0	-	-	?
O=C(COc1ccc(Cl)cc1Cl)Nc1ccc(Cl)cn1	0	0	8.9µM	0	0
O=S(=O)(CCSc1nc2ccccc2o1)c1nc2ccccc2s1	?	?	0	0	0.282µM
COc1cc(C(=O)NCC(c2cccnc2)N2CCc3ccccc32)cc(OC)c1OC (configuration not stated)	-	0	-	-	-
N#Cc1cccc(NC(=O)N2CCC3(CC2)CCN(C(=O)c2ccco2)CC3)c1	-	-	0	0	10µM
CCC1CCCCN1Cc1nc2c(c(=O)n(C)c(=O)n2C)n1CC(C)C (configuration not stated)	-95	0	0	0	0
N#Cc1c(NC(=O)c2cnn3cccnc23)sc2c1CCCC2	-	?	-	-	12.6µM
Cc1cc([N+](=O)[O-])ccc1NCc1ccccc1[N+](=O)[O-]	-	-	-	-	18µM
COC(=O)c1c(-c2ccc(C)cc2)csc1NC(=O)c1c(-c2ccccc2)noc1C	?	?	?	0	?
COc1ccc(CC(=O)c2ccc(OC)c(OC)c2)cc1	0	?	0	0	0
CCCC12CN3CC(C)(CN(C1)C3c1ccc(OC)cc1)C2=O (configuration not stated)	0	0	0	0	?
COc1cccc(-c2nc(-c3ccccc3)[nH]c(=O)c2C#N)c1	?	0	15.8µM	0	0
Cc1ccc(OCCOc2ccc(Br)cc2)c([N+](=O)[O-])n1	0	?	10µM	0	?
CCN(CC)c1ccc(/C=C/C(=O)C2C(=O)C=C(C)OC2=O)cc1 (configuration not stated)	-	-	-	-	18µM
CC1CCc2sc(NC(=S)NC(=O)c3ccccc3)c(C#N)c2C1 (configuration not stated)	-80.2	0	0	0	10µM
N#C/C(=C\c1ccc(N2CCOCC2)o1)c1ccccc1	-90	?	?	0	11µM
CCOC(=O)c1cc(NC(=O)Nc2ccccc2Cl)c(C)nc1C	-	0	-	-	0
Cc1ccc(C(=O)NNS(=O)(=O)c2ccccc2[N+](=O)[O-])cc1	0	0	0	0	0
O=C(C1=C[C@@H](C2CC2)C[C@@H](OCc2ccc(CO)cc2)O1)N1CCN(Cc2ccccc2)CC1	-	-	-	-	0
O=S(=O)(c1ccc(NC(=S)NCCc2ccccc2)cc1)N1CCOCC1	0	?	0	0	0
COc1cc(CN(C(=O)COc2ccccc2)c2ccccn2)cc(OC)c1OC	-	0	-	-	-
COc1cn(CC(=O)Nc2c(C)cc(C)cc2C)c(CN2CCCCC2)cc1=O	-	0	-	-	-
O=C(NCc1ccco1)c1sc2ccccc2c1Cl	0	0	15.8µM	0	?
COc1cccc(CN2CCN(Cc3cccc4nonc34)CC2CCO)c1 (configuration not stated)	-	?	-	-	0
N#CC(C(=O)c1ccccc1)=C1SCCS1	-	0	-	-	14.1µM
SMILES	PNC assembly inh	Lamin A splicing	HPGD block	ALOX12 inhib	ALDH1A1 block
O=C(Cn1ccc2cc(S(=O)(=O)N3CCCCCC3)ccc21)NCc1cccc(Cl)c1	-	0	-	-	-
COC(=O)c1ccc(COC(=O)C(CCS(C)(=O)=O)N2C(=O)c3ccccc3C2=O)cc1 (configuration not stated)	-104.2	0	0	0	0
COc1ccc(N=C2SC(CC(=O)Nc3ccccc3)C(=O)N2CCN2CCOCC2)cc1 (configuration not stated)	-	0	-	-	0
O=C(c1ccco1)N1CCN(c2ncnc3sc4c(c23)CCC4)CC1	?	0	32µM	0	10µM
CC(=O)OC[C@@H]1O[C@@H](O/N=C2/C[C@@H](O)[C@@H](O)[C@@H]3[C@@H]4C(=O)N(Cc5ccc6c(c5)OCO6)C(=O)[C@H]4CC[C@@H]23)[C@H](OC(C)=O)[C@H](OC(C)=O)[C@@H]1OC(C)=O	-	-	-	-	0[13.5 µM]
CC1=NN(c2ccc(C)c(C)c2)C(=O)C1C(c1cccc(O)c1)C1C(=O)N(c2ccc(C)c(C)c2)N=C1C (configuration not stated)	0	0	10µM	0	0.71µM
O=C1c2oc3ccc(F)cc3c(=O)c2C(c2ccncc2)N1CCN1CCOCC1 (configuration not stated)	?	0	0	0	0
CN1CCN(c2ccc(NC(=O)c3ccc(-c4cccc([N+](=O)[O-])c4)o3)cc2)CC1	-	-	-	-	0
COc1ccc(-n2cnnc2SCC(=O)c2ccc(S(=O)(=O)N3CCOCC3)cc2)cc1	?	?	0	0	1.4µM
COC(=O)c1ccccc1NC(=O)CSc1nccn1C	0	0	0	0	0
CCNc1nc(NC(C)C)nc(N(n2cnnc2)S(=O)(=O)c2ccc(C)cc2)n1	0	0	0	0	2.2µM
N#CC(C#N)=C(Nc1ccc(F)cc1)SCc1cccc(F)c1	0	?	0	0	0
CCCN1CCN(C(=S)Nc2sc(CC)cc2C(=O)OC)CC1	-	0	-	-	0
COCCNC(=O)c1cc(Br)ccc1Cl	0	0	22.4µM	0	0
CCN(CC)CCNC(C(=O)Nc1cccc(C(C)=O)c1)c1ccccc1 (configuration not stated)	-	-	-	-	14µM
CCOC(=O)N1CCN(c2cc(C)c(C(C)=O)cc2F)CC1	0	0	0	0	?
Cc1nn(C)c2c1c(C(F)(F)F)cc(=O)n2C(C)C(=O)Nc1ccccc1F (configuration not stated)	-	0	-	-	-
O=C(/N=C1\NC(=O)C(F)(C(F)(F)F)S1)NC1CCCCC1 (configuration not stated)	0	0	7.9µM	0	7.1µM
Cc1cc(=O)c2n(Cc3ccc(Cl)cc3)nc[n+]2[nH]1	0	0	0	0	20µM
CCN(CC)S(=O)(=O)c1ccc(-c2nnc(SC)o2)cc1	0	0	0	0	?
Cc1cc(C)n(/N=C/c2cccs2)c(=O)c1C#N	-98	0	0	0	0
Cc1ccc(NC(=O)c2scc3c2CCCC3)cc1	0	?	0	0	0
CCOC(=O)c1scc(-c2ccccc2)c1S(=O)(=O)Nc1ccc(N(C)C)cc1	-	0	-	-	-
COc1ccccc1CNc1cc(C)nc2nc(-c3ccc(C)cc3)nn12	-	0	-	-	-
CC1CCN(C(=S)c2ccccc2O)CC1	0	0	6.3µM	0	?
SMILES	PNC assembly inh	Lamin A splicing	HPGD block	ALOX12 inhib	ALDH1A1 block
O=C(c1cccs1)N(Cc1cccnc1)c1nc2ccc(F)cc2s1	-	0	-	-	-
COc1ccc(CCCC(=O)NC2CCCCC2)cc1	0	0	?	0	0
CC1CCCC(C)N1C(=O)CSc1nnc(-c2c[nH]c3ccccc23)o1 (configuration not stated)	0	0	0	0	10µM
COc1cccc(CNC(=O)CN2C(=O)N(c3ccc(C)cc3C)S(=O)(=O)c3ccccc32)c1OC	-	0	-	-	-
O=C(CCn1cccc1)NC1CCCc2ccccc21 (configuration not stated)	?	0	0	0	0
CCc1cc(C(=O)COc2ccc(F)cc2)c(O)cc1O	-	-	-	-	0
CCn1c(C)nc2cc(C(=O)N=Nc3c(O)[nH]c4c(C)cc(C)cc34)ccc21	0	0	0	0	0
O=C(O)CCCCn1c(SCC(=O)Nc2ccccc2C(F)(F)F)nc2ccsc2c1=O	-113	?	0	0	0
